# Measurements as given in PubChem BioAssay (NCATS).
# Several values for one entry are separate records, joined by “and”; a condition that tells them apart may be missing. Equal values may be shown once. Activity calls are given as the source filed them. Calls follow the shape of the dose curve; as a rule, active = well fitted activation curve with a large enough effect; inconclusive = small, poorly fitted or top-dose-only effect; inactive = flat fitted curve, though single readings scatter.
# Molecular target: Peroxisome proliferator-activated receptor alpha (Homo sapiens) (UniProt Q07869)
# Test: qHTS assay for small molecule agonists of the peroxisome proliferator-activated receptor alpha (PPARalpha) signaling pathway (AID 651778); also: % of control where 0% means no effect
# Conditions: PathHunter PPARalpha complementation, chemiluminescence, 6 h; active compounds read high
# From the text: National Center for Advancing Translational Sciences [NCATS]
# NIH Chemical Genomics Center [NCGC]
# U.S. Environmental Protection Agency [EPA]
# National Institutes of Environmental Health Sciences [NIEHS]
# National Toxicology Program [NTP]
# The Peroxisome proliferator-activated receptors (PPARs) are lipid-activated transcription factors of the nuclear receptor superfamily with three distinct subtypes (alpha, garmma and beta/delta). All these subtypes heterodimerize with retinoid X receptor and have different physiological functions. PPARalpha is highly expressed in tissues with high rates of mitochondrial fatty acid oxidation, such as liver, heart, muscle, kidney and cells of the arterial wall. PPARalpha is a major regulator of lipid metabolism and energy homeostasis.
# A cell based assay was used to identify activators of PPARalpha. The assay detects binding of a ligand to PPARalpha leading to its activation, translocation and complementation thus forming a functional enzyme capable of hydrolyzing the substrate molecule and generating chemiluminescent signal.
# 2,000 cells in 6 uL/well were dispensed into white wall/solid bottom 1536-well plates using a Multidrop Combi (Thermo Scientific) dispenser. After incubation 37 C and 5% CO2 overnight, 23 nL compound or DMSO only were transferred by a pin tool. The plates were incubated for 6 hr at 37 C and 5% CO2. 3 ul PathHunter detection reagent (Discoverx) was then added to each well and following 60 min incubation at room temperature, chemiluminescence was quantified on a ViewLux CCD-based plate reader.
# Peroxisome proliferator-activated receptor alpha (Homo sapiens), sequence (Q07869 whole entry, looked up): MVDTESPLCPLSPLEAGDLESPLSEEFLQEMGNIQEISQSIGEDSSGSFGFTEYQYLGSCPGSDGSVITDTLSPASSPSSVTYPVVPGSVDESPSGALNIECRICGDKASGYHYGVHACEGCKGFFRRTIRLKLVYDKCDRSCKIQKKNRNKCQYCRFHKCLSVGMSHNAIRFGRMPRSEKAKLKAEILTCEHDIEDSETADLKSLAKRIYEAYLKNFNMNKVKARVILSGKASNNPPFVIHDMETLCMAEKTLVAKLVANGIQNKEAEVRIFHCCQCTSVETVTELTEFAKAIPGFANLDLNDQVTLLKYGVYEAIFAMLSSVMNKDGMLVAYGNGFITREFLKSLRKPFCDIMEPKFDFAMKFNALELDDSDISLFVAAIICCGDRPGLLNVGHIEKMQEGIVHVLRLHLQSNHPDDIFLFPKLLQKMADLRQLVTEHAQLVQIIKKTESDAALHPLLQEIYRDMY
row,Structure (SMILES),max response
1,COc1c(C(C)(C)C)cc([N+](=O)[O-])c(C)c1[N+](=O)[O-],1.79% (inactive)
2,OCCCCO,-0.393% (inactive)
3,O=S(=O)(Cl)c1ccccc1,-0.206% (inactive) and -0.679% (inactive)
4,CCBr,-2.39% (inactive)
5,CCN(N=O)C(N)=O,1.39% (inactive)
6,Cc1cc(-c2ccc(N)c(C)c2)ccc1N,-2.87% (inactive) and -0.886% (inactive) and -6.11% (inactive)
7,CC(C)C#N,2.25% (inactive)
8,Oc1c(Cl)cccc1Cl,-1.21% (inactive)
9,FC(Cl)(Cl)Cl,-4.74% (inactive)
10,Cc1ccc2c(C)cccc2c1,3.14% (inactive)
11,Oc1ccc(Cl)c(Cl)c1Cl,0.378% (inactive)
12,COc1ccccc1N,-0.908% (inactive)
13,CCCCNC(=O)n1c(NC(=O)OC)nc2ccccc21,0.197% (inactive) and 0.6% (inactive)
14,O=Cc1ccc(Cl)cc1Cl,-4.79% (inactive)
15,CN(C)c1ccccc1,-1.79% (inactive)
16,CNC(=O)O/N=C/C(C)(C)S(C)=O (stereo not given),-3.1% (inactive) and 0.659% (inactive)
17,CN(C)c1ccc(N)cc1,11.3% (inactive)
18,ClC=CCl,-2.13% (inactive)
19,c1ccc(OCC2CO2)cc1 (stereo not given),-5.02% (inactive)
20,O=c1ccc(=O)[nH][nH]1,-0.0075% (inactive) and -1.1% (inactive)

row,Structure (SMILES),max response
1,C=CC=O,-5.14% (inactive)
2,CCCC[N+](=O)[O-],1.08% (inactive)
3,O=[N+]([O-])c1ccc(O)c([N+](=O)[O-])c1,-7.09% (inactive)
4,COC(=O)c1ccccc1N,-6.67% (inactive)
5,CC(C)OS(C)(=O)=O,-9.26% (inactive)
6,CSSC,-6.95% (inactive)
7,C=COC(C)=O,-3.52% (inactive)
8,OCCOCCO,-3.41% (inactive)
9,Nc1cc(Cl)cc(Cl)c1,0.393% (inactive)
10,Cc1ccc(N)cc1N,6.43% (inactive) and -0.158% (inactive)
11,C(CCOCC1CO1)COCC1CO1 (stereo not given),-0.765% (inactive)
12,CC(C)[N+](=O)[O-],-6.42% (inactive)
13,Nc1ccc(-c2ccc(N)cc2)cc1,-0.279% (inactive)
14,Oc1cc(Cl)c(Cl)c(Cl)c1,-3.78% (inactive)
15,CC(C)[C@]12CC(=O)[C@H](C)[C@H]1C2,5.79% (inactive) and -0.343% (inactive)
16,ClP(Cl)(Cl)(Cl)Cl,0.162% (inactive)
17,c1ccc(Nc2ccc(Nc3ccccc3)cc2)cc1,-0.732% (inactive)
18,ClCCBr,0.115% (inactive)
19,CC(C)CON=O,-1.42% (inactive)
20,Nc1cccc2ccccc12,-2.99% (inactive)
